BL2 CD40 inh: CD40 pathway inhibition in BL2 cells; actives 0.94% (n = 83,000); BL2 NF-kB luciferase reporter, CD40L-induced, 4 h; inhibition, % at 10 µM;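 active means mean inhibition of at least 50% with a set share of replicates also reaching that level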;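 further: 0% = neutral control wells and 100% = IKK inhibitor VII at 50 µM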
Starred values were filed as active, the others as inactive; [ ] = remark or other dose. Many of the other results were omitted from the sample, so hits are more common in it than they were.

SMILES | BL2 CD40 inh
Oc1ccc2c3c1OC1c4[nH]c5ccccc5c4CC4(O)C(C2)N(CC2CC2)CCC314 (centres undefined) | -18[25 µM]
O=C1CNC[C@@H]2[C@@H](c3ccc(Br)cc3)[C@H](CO)N12 | -17[25 µM]
CC1=CC2OC3CC4OC(=O)C=CC=CC(C(C)O)OCC(O)C5(C)OC5C(=O)OCC2(CC1O)C4(C)C31CO1 (centres undefined) | 86*
O=C(O)C[C@@H]1CC[C@H]2NC[C@@H](O)COC[C@@H]2O1 | 1[25 µM]
CS(=O)(=O)N1C[C@@H]2N[C@H](C1)C2c1ccc(Br)cc1 (some centres undefined) | -4
CN1[C@@H]2Cn3c(cccc3=O)[C@H]1[C@@H](C(=O)NCC1CC1)[C@@H]2CO | -1[25 µM]
CCN1CC2(COC(=O)c3ccccc3N3C(=O)CC(C)C3=O)CCC(OC)C34C5CC6C(OC)CC(O)(C5C6OC)C(O)(C(OC)C23)C14 (centres undefined) | 5[25 µM]
CC1OC(OC2C(O)CC(OC3C(O)CC(OC4CCC5(C)C(CCC6C5CCC5(C)C(C7=CC(=O)OC7)C(O)CC65O)C4)OC3C)OC2C)CC(O)C1O (centres undefined) | 58*
CCCN1[C@@H]2c3ccc(-c4cccc(OC)c4)c(=O)n3C[C@H]1[C@H](CO)[C@H]2C(=O)OC | -11[25 µM]
O=C(Cc1ccncc1)N1CCCCN2[C@H](CO)[C@@H](c3ccc(C#Cc4ccccc4F)cc3)[C@H]2C1 | 1[25 µM]
CCN(CCCl)c1cc(CN(C)C)cc(NC(=O)c2ccc(C(=O)Nc3cc(CN(C)C)cc(N(CC)CCCl)c3)cc2)c1 | 108*
O=C(Cc1ccccn1)N1CCCCN2[C@H](CO)[C@H](c3ccc(-c4ccccc4F)cc3)[C@@H]2C1 | 27[25 µM]
CC(=O)N1C[C@@H]2C(c3ccccc3)[C@H](C1)N2CC1CC1 (some centres undefined) | -1
Cc1ccc(OC(=O)N(C)C[C@@H]2OCc3ccccc3-c3c(n(C)c4ccccc34)C(=O)N([C@@H](C)CO)C[C@@H]2C)cc1 | 15[25 µM]
CC=Cc1ccc2n(c1=O)C[C@H]1[C@H](CO)[C@@H](C(=O)N(C)C)N[C@@H]21 (mixture of isomers) | 4
CC(C)NC(=O)N1C[C@@H]2C(c3ccc(Br)cc3)[C@H](C1)N2C (some centres undefined) | -4
N#Cc1ccc(-c2ccc([C@@H]3[C@H]4CN(C(=O)Cc5ccccc5)CCCCN4[C@H]3CO)cc2)cc1 | 2[25 µM]
O=C(Cc1ccccn1)N1CCCCN2[C@H](CO)[C@H](c3ccc(-c4ccccc4F)cc3)[C@H]2C1 | -15[25 µM]
CS(=O)(=O)N1C[C@@H]2C(c3ccc(Br)cc3)[C@H](C1)N2CC1CC1 (some centres undefined) | 3
C=CCN1[C@@H]2CN(C(C)=O)C[C@H]1C2c1ccc(Br)cc1 (some centres undefined) | 11
COC(=O)[C@H]1[C@H](CO)[C@H]2Cn3c(ccc(-c4ccc(F)cc4)c3=O)[C@@H]1N2C(C)=O | 8[25 µM]
CC1=C(O)C(=O)C=C2C1=CC=C1C2(C)CCC2(C)C3CC(C)(C(=O)O)CCC3(C)CCC12C (centres undefined) | 110*
C/C=C/c1ccc(C2[C@@H]3CN(C(=O)c4cnccn4)C[C@H]2N3)cc1 (some centres undefined) | 0
COC(=O)C12OCC34C(CC5C(C)=C(O)C(=O)CC5(C)C3C(O)C1O)OC(=O)C(OC(=O)/C=C(\C)C(C)C)C24 (centres undefined) | 92*
C[C@]12CCC3C(CC[C@H]4C[C@@H](O)CC[C@]34C)C1C[C@@H](O)[C@@H]2O (some centres undefined) | 1
SMILES | BL2 CD40 inh
COC(=O)[C@H]1[C@H](CO)[C@H]2Cn3c(ccc(-c4cccc(F)c4)c3=O)[C@@H]1N2Cc1ccncc1 | -7[25 µM]
CN1[C@H](CO)[C@H]2c3ccccc3NC[C@H]21 | -9[25 µM]
C=CCN1CCC23c4c5ccc(O)c4OC2/C(=N\NC(=O)c2ccccc2)CCC3(O)C1C5 (centres undefined) | -12[25 µM]
CCN1C[C@]2(COC)CCC(OC)[C@@]34C5C[C@]6(O)[C@H](OC(=O)c7ccc(OC)cc7)C5[C@@](OC(C)=O)(C[C@H]6OC)[C@@H]([C@H](OC)C23)[C@@H]14 (some centres undefined) | 11[25 µM]
O=C(O)[C@@H]1[C@@H](CO)[C@@H]2Cn3c(ccc(-c4ccccc4)c3=O)[C@H]1N2S(=O)(=O)c1ccccc1F | 5[25 µM]
COC(=O)[C@@H]1[C@@H](CO)[C@@H]2Cn3c(ccc(-c4cccnc4)c3=O)[C@H]1N2S(=O)(=O)c1ccccc1C | 2[25 µM]
O=C1CCC2(O)C3Cc4ccc(O)c5c4C2(CCN3CC2CC2)C1O5 (centres undefined) | -8[25 µM]
CC=Cc1ccc2n(c1=O)C[C@H]1[C@H](CO)[C@@H](C(=O)OC)[C@@H]2N1S(=O)(=O)c1ccccc1C (mixture of isomers) | 4[25 µM]
N#Cc1c(Br)n(C2OC(CO)C(O)C2O)c2ncnc(N)c12 (centres undefined) | 83*
CC(=O)N1C[C@@H]2C(c3ccccc3)[C@H](C1)N2C (some centres undefined) | -1
C[C@H](CO)N1C[C@H](C)[C@@H](CN(C)C(=O)Oc2cccc3ccccc23)OCc2cnnn2CCCC1=O | -6[25 µM]
O=C(O)[C@H]1[C@H](CO)[C@H]2Cn3c(ccc(-c4cccnc4)c3=O)[C@@H]1N2C(=O)Nc1cc(F)ccc1F | -4[25 µM]

Source: PubChem
